These results are taken from PubChem BioAssay AID488969 (Vanderbilt High Throughput Screening Facility, 2010).

In all, about 110,000 compounds were measured (“z-score”: median about -0.1, highest 2% from about 2 on). The list comes from a sample in which the highest values are over-represented; it also holds similar structures and randomly drawn compounds. The source made the active and inactive calls.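 The calls were made as follows: active = z-score in the third read window above 3 or below -3; inactive = the rest.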

Sequence of Metabotropic glutamate receptor 8 (Rattus norvegicus) (P70579 whole entry, looked up): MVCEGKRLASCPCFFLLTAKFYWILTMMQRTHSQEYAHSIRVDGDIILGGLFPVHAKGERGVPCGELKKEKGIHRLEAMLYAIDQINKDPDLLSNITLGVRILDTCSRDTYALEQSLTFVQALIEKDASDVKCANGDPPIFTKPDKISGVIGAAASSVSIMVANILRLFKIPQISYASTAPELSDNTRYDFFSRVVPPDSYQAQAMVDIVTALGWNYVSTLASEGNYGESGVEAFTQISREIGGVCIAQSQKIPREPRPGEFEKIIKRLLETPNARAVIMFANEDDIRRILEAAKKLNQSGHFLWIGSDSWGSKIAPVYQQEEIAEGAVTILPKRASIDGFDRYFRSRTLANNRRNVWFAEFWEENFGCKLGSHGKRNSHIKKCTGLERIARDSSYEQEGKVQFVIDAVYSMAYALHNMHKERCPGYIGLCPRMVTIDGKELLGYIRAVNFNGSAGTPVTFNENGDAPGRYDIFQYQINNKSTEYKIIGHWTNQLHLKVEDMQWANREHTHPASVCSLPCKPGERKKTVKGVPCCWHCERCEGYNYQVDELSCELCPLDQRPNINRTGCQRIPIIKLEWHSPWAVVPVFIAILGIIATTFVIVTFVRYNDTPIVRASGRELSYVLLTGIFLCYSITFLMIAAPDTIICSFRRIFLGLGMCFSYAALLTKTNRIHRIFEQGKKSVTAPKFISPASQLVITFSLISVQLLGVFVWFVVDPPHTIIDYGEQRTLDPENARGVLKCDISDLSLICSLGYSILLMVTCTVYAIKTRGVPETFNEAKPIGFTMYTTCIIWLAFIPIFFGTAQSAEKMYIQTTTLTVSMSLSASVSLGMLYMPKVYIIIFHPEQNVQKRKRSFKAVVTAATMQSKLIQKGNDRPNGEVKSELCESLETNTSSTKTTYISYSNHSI

The assay concerns the target Metabotropic glutamate receptor 8 (Rattus norvegicus) (UniProt P70579). Put plainly: rat mGluR8 modulators via GIRK flux, primary screen, cell-based, thallium flux, HTS (AID 488969). The settings on record: HEK293 rat mGluR8, GIRK (G protein-gated inwardly rectifying potassium channel) thallium flux, FluoZin2; at 10 µM; stronger effect = higher value; submaximal glutamate (EC20) added with thallium.
As to `Cc1ccc([N+](=O)[O-])cc1N/C=C/C(=O)c1ccco1`, the z-score was -0.039.
The same measure for `OC1CCCN(c2c3c(nc4cc(-c5cccc(Cl)c5)nn24)CCC3)C1` (centres undefined): -0.591.
The compound `Cc1oc(/C=N/NC(=O)CN(c2ccccc2Br)S(C)(=O)=O)cc1Br` came in with a z-score of -0.262.
With `CN1C(=O)/C(=C/c2ccc3c(c2)OCO3)N=C1c1ccccc1` the figure was 0.393.
Take `CC(=O)c1c(N2CCCC2)[nH]c(-c2ccccc2)nc1=S`: the z-score is 14.8 (active).
Regarding `CN=Cc1sc2ccccc2c1O`, the z-score is 0.0625.
With `O=C(NC(=S)Nc1ccc2c(c1)OCO2)c1ccccc1` the figure was 3.25 (active); with `CC(=O)c1sc(NC(=O)c2cc(-c3ccccc3)nn2-c2ccccc2)nc1C`, 3 (active); with `CC(=O)N(C)c1nnc(-c2ccccn2)s1`, -0.0164.
The same measure for `O=C(CN1CCCCCCC1)N/N=C/c1ccc(F)cc1F`: -0.63; for `O=C(COc1ccccc1)Nc1nnc(-c2ccc3c(c2)CCCC3)o1`: 1.27.
With `CC(C)(C)OC(=O)COc1cc(OCC(=O)OC(C)(C)C)c2c(=O)cc(-c3ccccc3)oc2c1` the figure was -0.331.
On to `CCOC(=O)c1c(C)[nH]c(=S)c(C#N)c1-c1ccc(Cl)cc1`, for which the z-score is 3.4 (active).
The same measure for `O=C(CSc1ccc2ccccc2c1Br)Nc1cccc(S(=O)(=O)NC2=NCCCCC2)c1`: 14.5 (active); for `CCOC(=O)c1cc(-c2ccccc2)sc1NC(=O)C(C)OC(=O)c1cccnc1OCC` (centres undefined): 0.0703; for `CCCC(=O)Nc1nc2ccc(S(=O)(=O)N3CCCCC3)cc2s1`: -0.273.
The same measure for `CN(C)CCNc1ncnc2c1cnn2-c1ccc(Cl)cc1`: 3.51 (active); for `CCCCn1c(SCC(=O)OCC)nc2c1c(=O)[nH]c(=O)n2C`: -0.555.
With `Cc1occc1C(=O)N=Nc1c(O)[nH]c2ccc(Br)cc12` the figure was -0.135; with `COc1ccc(-n2c(SCC(=O)Nc3ccc(C(=O)O)cc3)nnc2-c2cccs2)cc1`, 0.0972.
For the compound `COC(=O)c1cc(Cl)c(NC(=O)/C=C/c2ccc(Cl)cc2)cc1OC`, the z-score is -0.0302.
`CCN(CC)S(=O)(=O)c1cc(C)c(C)cc1Br` came in with a z-score of 0.329.
With `COc1ccc(CSc2nc3ccccc3[nH]2)cc1` the figure was 0.53; with `O=C(NCC1CCCO1)c1cccc(F)c1` (centres undefined), 0.371; with `CC(=O)n1cc(Nc2ccccc2C(=O)O)c2ccccc21`, -1.18.
With `COC(=O)C(CC(=O)c1ccc(Cl)cc1)c1ccc(C)cc1` (centres undefined) the figure was -0.155.
The same measure for `CC(C)(C)c1n[nH]c(=S)n(/N=C/c2cccs2)c1=O`: 0.25; for `OC(COCCC12CC3CC(CC(C3)C1)C2)CN1CCCCC1` (centres undefined): -0.152.
For the compound `CN(C)c1ccc(/C=N\Nc2nc(-c3ccccc3)cc(=O)[nH]2)cc1`, the z-score came to -0.138.
Regarding `O=C(C1CCCN1S(=O)(=O)c1cccc2cccnc12)N1CCn2c1nc1ccccc12` (centres undefined), the z-score was 3.63 (active).
The same measure for `COC(=O)c1cc(=O)nc2sccn12`: -0.417; for `O=C(CN1C(=O)/C(=C\c2cccc(F)c2)Oc2ccccc21)N1CCN(c2ccccn2)CC1`: 0.117; for `COc1cc(OC)cc(C(=O)NC(=S)N2CCN(c3ccc(C(F)(F)F)cc3[N+](=O)[O-])CC2)c1`: 4.05 (active).
With `COCCn1c(CN(C)Cc2ccccc2)nc2c1c(=O)n(C)c(=O)n2C` the figure was -0.377; with `N#Cc1cnc(SCC(=O)c2ccccc2)nc1N`, 0.0176; with `O=C1Nc2ccccc2C12OCC1(CO2)COC2(OC1)C(=O)Nc1ccccc12` (centres undefined), 3.45 (active).
The same measure for `CCOc1ccc(N2C(=O)CC(Sc3nc(C)cc(C)c3C#N)C2=O)cc1` (centres undefined): 0.15; for `CCOC(=O)N1CCN(Cc2nc(N)nc(Nc3ccccc3C)n2)CC1`: -0.106; for `CCCCCCCCc1nc(=S)[nH][nH]1`: 15.3 (active).
On to `Cc1ccc(NC(=O)CSc2nnc(-c3ccncc3)n2C)cc1C`, for which the z-score is -0.215.
The same measure for `O=C(CSc1ncccn1)Nc1ccc(N2CCOCC2)cc1`: -0.202.
The same measure for `Cc1ccc(-n2nnnc2SCC(=O)Nc2cccc(NC(=O)c3ccco3)c2)cc1C`: 1.39.
Turning to `Cc1ccc(C2(C)NC(=O)N(CC(=O)Nc3c(C)n(C)n(-c4ccccc4)c3=O)C2=O)cc1` (centres undefined), the z-score was -0.208.
Take `Cc1ccc(C)c(NC(=S)NNC(=O)c2csc(C(C)C)c2)c1`: the z-score was 12 (active).
With `O=C(COc1ccccc1Cl)NC(=O)NC1CCCC1` the figure was 0.502; with `O=C(Nc1ccccc1)c1cnc2n(c1=O)CCS2`, -0.146; with `O=c1c2ccccc2nc(-c2cccc(Cl)c2)n1O`, 1.74.
With `O=C(Nc1nc(=O)c2ccccc2s1)c1ccc(F)cc1` the figure was 16.3 (active); with `O=C(COc1ccccc1)Nc1ccc2c(c1)Cc1cc(NC(=O)COc3ccccc3)ccc1-2`, -0.155; with `Cc1cc(OCC(=O)NCC(C)C)cc(C)c1Br`, -0.137.
`OCCNCCCOc1ccc(Cl)cc1Br`: the z-score came to 0.496.
With `CN(C)CCCN1C(=O)c2oc3ccccc3c(=O)c2C1c1cccs1` (centres undefined) the figure was 2.78; with `CCOc1ccc(N2C(=O)c3ccccc3C2=O)cc1`, -1.29; with `CC(C)NC(=O)CCCn1c(=S)[nH]c2cc3c(cc2c1=O)OCO3`, 0.566.
With `CC(C)c1ccc(-c2c(C#N)c(N)nc(SCC(=O)N3CCCCC3)c2C#N)cc1` the figure was -0.019; with `COc1ccc(S(=O)(=O)N(CCc2ccccc2)CC(=O)NC(C)C)cc1`, -0.387.
With `O=C(Nc1cc(Cl)ccc1Oc1ccccc1)c1ccc(F)cc1` the figure was -0.256; with `O=C(CCSCCC(=O)NCc1ccco1)NCc1ccco1`, -0.212; with `CCOC(=O)c1c(C)n(C)c2ccc(O)c(CN3CCCCC3)c12`, 0.782.
`O=c1c2ccccc2c(-c2ccccc2)nn1Cc1ccc(Cl)cc1`: the z-score is -0.152.
The same measure for `CCc1cccc(CC)c1NC(=S)N1CCn2cccc2C1c1cccnc1` (centres undefined): 0.37; for `CCOC(=O)c1c(NC(=S)Nc2ccc(OC)cc2)sc2c1CCC2`: 0.905; for `Cc1cc(C(=O)NCC(=O)OCC(=O)N(C)C2CCCCC2)ccc1[N+](=O)[O-]`: 0.828.
The same measure for `COc1ccc(CN2CCNC(=O)C2CC(=O)O)cc1OC` (centres undefined): 3.61 (active).
The compound `CN(C)CCN1C(=O)c2oc3ccc(F)cc3c(=O)c2C1c1ccncc1` (centres undefined) gave a z-score of -0.265.
In the case of `O=[N+]([O-])c1ccc(COc2cccc(CNc3ccc(Br)cc3)c2)cc1`, the z-score was 0.133.
`O=[N+]([O-])c1ccc(NC(=S)NCCc2ccc(Cl)cc2)cc1` displayed a z-score of 0.129.
The same measure for `CCn1c(COc2ccccc2C)nc2ccccc21`: -1.56; for `CCOC(=O)CN(C(=O)c1ccccc1)c1ccccc1C`: -0.114; for `Clc1ccc(/C=N/Nc2nc(Cl)nc3ccccc23)cc1`: 2.24.
With `COc1cc2c(cc1NC(=O)c1cccc(Br)c1)CCCC2` the figure was 0.201; with `Nc1[nH]c(=S)[nH]c(=O)c1-c1ccccc1`, 2.2; with `CC(=O)c1cccc(NC(=O)COC(=O)c2cccc(N3C(=O)c4ccccc4C3=O)c2)c1`, 0.155.
The same measure for `Cc1cccc(C(=O)Nc2ccc(NC(=O)Cc3ccc(Cl)cc3)cc2)c1`: -0.0593.
